In PubChem BioAssay (Tox21):
Records with an inconclusive call do not appear. Calls of active or inactive are those of the source. Unless noted, calls come from the whole dose curve; as a rule, active = well fitted curve in the direction sought with a large enough effect in the repeat runs; inconclusive = weak or mixed curves; inactive = no such curve, though single readings can be large; an effect the other way counts as inactive or inconclusive.

Legend:
[1] = target: Acetylcholinesterase (Homo sapiens) (UniProt P22303); assay: Acetylcholinesterase (AChE) small molecule antagonists: enzyme-based qHTS assay (AID 1347397; calls by dose curve; note: nearly all actives have a fitted effect of over 55% in size); conditions: Potency: AChE enzyme activity inhibition; outcome: AChE enzyme activity inhibition
How it was run: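 Human recombinant acetylcholinesterase; substrate acetylthiocholine; thiocholine quantified with DTNB (colorimetric). Compound preincubation 30 min RT; reaction 10 min RT.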

[2] = target: Acetylcholinesterase (Homo sapiens) (UniProt P22303); assay: Acetylcholinesterase (AChE) small molecule antagonists: fluorescence cell-based qHTS assay (AID 1347398; calls by dose curve; note: nearly all actives have a fitted effect of over 50% in size); conditions: Potency: AChE activity; outcome: AChE activity
How it was run: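 Thiocholine generated from acetylthiocholine by SH-SY5Y cell AChE is detected with Thiolite Green (Ex/Em 490/520 nm) after 40 min at room temperature, following 30 min compound pretreatment at 37 C.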

[3] = target: Acetylcholinesterase (Homo sapiens) (UniProt P22303); assay: Acetylcholinesterase (AChE) small molecule antagonists: enzyme-based qHTS assay with human liver microsomes (AID 1347399; calls by dose curve; note: nearly all actives have a fitted effect of over 60% in size); conditions: Potency: qHTS inhibition; outcome: qHTS inhibition
How it was run: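 Recombinant human AChE (50 mU/mL in the enzyme mix) and human liver microsomes (0.25 mg/mL final) were preincubated with compound and NADPH (0.25 mg/mL final) for 30 min at 37 C. Acetylthiocholine/DTNB was then added; thiocholine was read colorimetrically after 10 min at room temperature.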

[4] = qHTS assay for small molecules that induce genotoxicity in human embryonic kidney cells expressing luciferase-tagged ATAD5 (AID 651632); note: nearly all actives have a fitted effect of over 15% in size
How it was run: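 Genotoxicity read-out via ATAD5-luciferase: HEK293T cells, 16 hr compound incubation at 37C, Amplite detection.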

[5] = qHTS assay for small molecule agonists of the p53 signaling pathway - cell viability (AID 651633; calls by dose curve;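 note: p53RE-bla HCT reporter cells with a stable beta-lactamase p53 reporter; series mostly up to about 83 µM; nearly all actives have a fitted effect of over 30% in size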)
How it was run: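 p53RE-bla cells, seeded at 4,000 per well and rested 5 h at 37 C/5% CO2, received compounds in DMSO for 16 h at 37 C. CellTiter-Glo was then added, and luminescence was read after 30 min at room temperature to gauge cytotoxicity.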

[6] = qHTS assay for small molecules that induce genotoxicity in human embryonic kidney cells expressing luciferase-tagged ATAD5 - cell viability (AID 651634; calls by dose curve; note: nearly all actives have a fitted effect of over 25% in size)
How it was run: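 Live-cell protease activity (CellTiter-Fluor, fluorescence) indicates viability. HEK293T cells with luciferase-tagged ATAD5; 15.5 hr compound treatment at 37C.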

[7] = qHTS assay for small molecule disruptors of the mitochondrial membrane potential - cell viability (AID 720634; calls by dose curve;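 note: human HepG2 liver cancer cells; series mostly up to about 83 µM; nearly all actives have a fitted effect of over 20% in size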)
How it was run: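 Human hepatoma HepG2 cells were treated for 1 hr with test chemicals, then given m-MPI dye and CellTiter-Glo. Cell viability reflects luminescence proportional to cellular ATP.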

[8] = qHTS assay for small molecule disruptors of the mitochondrial membrane potential (AID 720635)
How it was run: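 HepG2 cells (2,000/well) attached overnight at 37C, then took compound for 1 hr at 37C, 5% CO2. Mito-MPS dye was added for 30 min; fluorescence was read at 490/535 nm (monomers) and 540/590 nm (aggregates).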

[9] = qHTS assay to test for compound auto fluorescence at 590 nm (red) in HepG2 cells (AID 720674)
How it was run: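 Intrinsic compound fluorescence in the red window (Ex/Em 540/590 nm) is measured in attached HepG2 cells exposed for 1 hr, DMSO vehicle as baseline, benchmarked to Rose Bengal sodium.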

[10] = qHTS assay to test for compound auto fluorescence at 535 nm (green) in HepG2 cells (AID 720675)
[11] = qHTS assay to test for compound auto fluorescence at 460 nm (blue) in HEK293 cells (AID 720678)
How it was run: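 Blue read-out at excitation 405 nm and emission 460 nm follows overnight compound exposure of HEK293 cells at 37C in 5% CO2. Activity is given as auto fluorescence equivalency to triamterene.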

[12] = qHTS assay to test for compound auto fluorescence at 590 nm (red) in HEK293 cells (AID 720679)
How it was run: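 Red channel, Ex/Em 540/590nm; signal expressed as equivalency to Rose Bengal sodium. HEK293, 2,000 cells/well, 10% dialyzed FBS; 23 nL compound pinned after 4-5 hr attachment; overnight 37C/5% CO2 before reading.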

[13] = qHTS assay to test for compound auto fluorescence at 535 nm (green) in HEK293 cells (AID 720680)
[14] = qHTS assay to test for compound auto fluorescence at 460 nm (blue) in HEK293 cell free culture (AID 720681)
How it was run: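 Test compounds were pinned into cell-free culture medium (DMEM with 10% FBS) and fluorescence was read directly at Ex/Em 405/460 nm. Signals were expressed as fluorescence equivalents of triamterene, with DMSO vehicle as control.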

[15] = qHTS assay to test for compound auto fluorescence at 535 nm (green) in HEK293 cell free culture (AID 720682)
How it was run: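 DMEM + 10% FBS, cell-free; cpd or DMSO pinned in; Ex485/Em535 read; output as fluorescein-equivalent signal.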

[16] = qHTS assay to test for compound auto fluorescence at 590 nm (red) in HEK293 cell free culture (AID 720683)
How it was run: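 Tox21 10K library compounds were pinned into cell-free DMEM with 10% FBS and fluorescence was read at excitation 540 nm. Activity is expressed as Rose Bengal sodium equivalency.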

[17] = qHTS assay to test for compound auto fluorescence at 590 nm (red) in HepG2 cell free culture (AID 720684)
How it was run: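 Measured in medium alone (MEM containing 10% FBS) following pintool addition of compound; emission at 590 nm with 540 nm excitation, referenced to Rose Bengal sodium.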

[18] = qHTS assay to test for compound auto fluorescence at 460 nm (blue) in HepG2 cell free culture (AID 720685)
How it was run: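 Compound (23 nL) or DMSO pinned into cell-free MEM with 10% FBS; blue fluorescence read at 405/460 nm excitation/emission, expressed as auto-fluorescence equivalency to triamterene.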

[19] = qHTS assay to test for compound auto fluorescence at 535 nm (green) in HepG2 cell free culture (AID 720686)
[20] = qHTS assay to test for compound auto fluorescence at 460 nm (blue) in HepG2 cells (AID 720687)
How it was run: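 Cells (2,000/well in MEM with 10% FBS) attached overnight at 37 C, then were exposed to compound or DMSO for 1 hr at 37 C, 5% CO2. Fluorescence read at Ex/Em 405/460 nm, expressed as triamterene-equivalent signal.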

[21] = qHTS assay to identify small molecule antagonists of the glucocorticoid receptor (GR) signaling pathway - cell viability counter screen (AID 720693); note: nearly all actives have a fitted effect of over 55% in size
[22] = qHTS assay for identifying genotoxic compounds that show differential cytotoxicity against isogenic chicken DT40 cell lines with known DNA damage response pathways - wild type cell line (AID 743012); note: potency is the fitted concentration of half-maximal effect; nearly all actives have a fitted effect of over 60% in size
How it was run: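 Quantitative HTS on parental DT40 cells: 40 h compound treatment at 37 C/5% CO2, with viability then determined by CellTiter-Glo luminescence. Values serve as the DNA repair-proficient reference for differential cytotoxicity.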

[23] = qHTS assay for identifying genotoxic compounds that show differential cytotoxicity against isogenic chicken DT40 cell lines with known DNA damage response pathways - Rev3 mutant cell line (AID 743014); note: potency is the fitted concentration of half-maximal effect; nearly all actives have a fitted effect of over 55% in size
[24] = qHTS assay for identifying genotoxic compounds that show differential cytotoxicity against isogenic chicken DT40 cell lines with known DNA damage response pathways - Rad54/Ku70 mutant cell line (AID 743015); note: potency is the fitted concentration of half-maximal effect; nearly all actives have a fitted effect of over 60% in size
[25] = qHTS assay to identify small molecule antagonists of the androgen receptor (AR) signaling pathway - cell viability counter screen (AID 743033; note: nearly all actives have a fitted effect of over 45% in size)
[26] = qHTS assay to identify small molecule antagonists of the androgen receptor (AR) signaling pathway using the MDA cell line - cell viability counter screen (AID 743041; note: nearly all actives have a fitted effect of over 45% in size)
How it was run: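 Viability counter screen run alongside the AR antagonist reporter: cells seeded 5 h before compound, R1881 added, 16 h incubation at 37C without CO2, fluorescent CellTiter-Fluor signal quantified.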

[27] = qHTS assay to identify small molecule antagonists of the thyroid receptor (TR) signaling pathway - cell viability counter screen (AID 743064); note: nearly all actives have a fitted effect of over 50% in size
How it was run: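 Viability of T3-stimulated (1 nM final) GH3.TRE-Luc cells is measured by CellTiter-Fluor fluorescence after 23.5 h compound exposure at 37 °C plus 30 min reagent incubation.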

[28] = qHTS assay to identify small molecule antagonists of the thyroid receptor (TR) signaling pathway (AID 743065); note: series mostly up to about 70 µM; nearly all actives have a fitted effect of over 55% in size
How it was run: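 GH3.TRE-Luc rat pituitary cells carrying two TR response elements driving luciferase were plated for 4 h, given compound plus 1 nM T3 (final), and incubated 23.5 h at 37 C. ONE-Glo luminescence measured reporter inhibition; CellTiter-Fluor fluorescence tracked cytotoxicity.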

[29] = system: thyroid hormone receptor (rat, GH3 cells); assay: qHTS assay to identify small molecule agonists of the thyroid receptor (TR) signaling pathway (AID 743066; calls by dose curve)
[30] = target: Estrogen receptor (Homo sapiens) (UniProt P03372); assay: qHTS assay to identify small molecule antagonists of the estrogen receptor alpha (ER-alpha) signaling pathway (AID 743069; active = well fitted curve in the direction sought with a large enough effect in the signal ratio in the repeat runs, not every such curve was filed as active; the % refers to the signal ratio)
How it was run: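 Estradiol-stimulated ER-alpha-UAS-bla HEK293 cells, 18 hr compound exposure at 37C. LiveBLAzer B/G substrate, 2 hr RT, fluorescence read.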

[31] = target: Estrogen receptor (Homo sapiens) (UniProt P03372); assay: qHTS assay to identify small molecule agonists of the estrogen receptor alpha (ER-alpha) signaling pathway (AID 743075; calls by dose curve;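 note: HEK293 GripTite cells with ER-alpha and UAS-driven beta-lactamase reporter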)
[32] = target: Estrogen receptor (Homo sapiens) (UniProt P03372); assay: qHTS assay to identify small molecule agonists of the estrogen receptor alpha (ER-alpha) signaling pathway using the BG1 cell line (AID 743079); note: nearly all actives have a fitted effect of over 20% in size
[33] = qHTS assay to identify small molecule antagonists of the estrogen receptor alpha (ER-alpha) signaling pathway using the BG1 cell line (AID 743080; calls by dose curve;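 note: BG1 cells stimulated with 17beta-estradiol alongside compound; series mostly up to about 70 µM; nearly all actives have a fitted effect of over 25% in size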)
How it was run: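 Luminescence from a 4×ERE-luciferase reporter in BG1-Luc-4E2 cells served as read-out. Cells, pre-cultured 5 days in stripped-serum phenol-red-free medium, were exposed to compound with 17beta-estradiol co-stimulation for 21.5 h at 37 C.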

[34] = qHTS assay to identify small molecule antagonists of the estrogen receptor alpha (ER-alpha) signaling pathway using the BG1 cell line - cell viability counter screen (AID 743081);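 note: compound given together with 17beta-estradiol as the ER stimulus; series mostly up to about 70 µM; nearly all actives have a fitted effect of over 45% in size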
[35] = target: Aromatase (Homo sapiens) (UniProt P11511); assay: qHTS assay to identify aromatase inhibitors (AID 743083)
[36] = qHTS assay to identify aromatase inhibitors - cell viability counter screen (AID 743084)
[37] = target: Aryl hydrocarbon receptor (Homo sapiens) (UniProt P35869); assay: qHTS assay to identify small molecule that activate the aryl hydrocarbon receptor (AhR) signaling pathway (AID 743085);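 note: HG2L7.5c1 human HepG2 liver cells with stably integrated DRE-driven firefly reporter; series mostly up to about 70 µM; nearly all actives have a fitted effect of over 15% in size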
How it was run: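 A multiplexed format paired cell viability (CellTiter-Fluor fluorescence) with AhR-dependent luciferase output (ONE-Glo luminescence) in the same wells of HepG2 DRE-luc cells after 24 h compound exposure at 37C.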

[38] = qHTS assay to identify small molecule that activate the aryl hydrocarbon receptor (AhR) signaling pathway - cell viability counter screen (AID 743086);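 note: HepG2 liver cells carrying the AhR DRE luciferase reporter; series mostly up to about 70 µM; nearly all actives have a fitted effect of over 45% in size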
How it was run: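 HepG2-AhR-luc (HG2L7.5c1) cells, 4000/well, were preincubated 5 h at 37C, exposed to compound in qHTS format for 24 hr at 37C, then given CellTiter-Fluor for 30 min; viability was read as fluorescence in the reporter wells.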

[39] = target: Peroxisome proliferator-activated receptor gamma (Homo sapiens) (UniProt P37231); assay: qHTS assay to identify small molecule agonists of the peroxisome proliferator-activated receptor gamma (PPARg) signaling pathway (AID 743094; active = well fitted activation curve with a large enough effect in the signal ratio in the repeat runs, not every such curve was filed as active; the % refers to the signal ratio)
How it was run: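 Stably transfected HEK293H cells (GeneBLAzer PPARg UAS-bla) were incubated with test substances for 17 h at 37C after a 5 h pre-incubation; beta-lactamase activity was then detected by FRET substrate fluorescence.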

Measured: Potency

Sequence of Acetylcholinesterase (Homo sapiens) (P22303 whole entry, looked up): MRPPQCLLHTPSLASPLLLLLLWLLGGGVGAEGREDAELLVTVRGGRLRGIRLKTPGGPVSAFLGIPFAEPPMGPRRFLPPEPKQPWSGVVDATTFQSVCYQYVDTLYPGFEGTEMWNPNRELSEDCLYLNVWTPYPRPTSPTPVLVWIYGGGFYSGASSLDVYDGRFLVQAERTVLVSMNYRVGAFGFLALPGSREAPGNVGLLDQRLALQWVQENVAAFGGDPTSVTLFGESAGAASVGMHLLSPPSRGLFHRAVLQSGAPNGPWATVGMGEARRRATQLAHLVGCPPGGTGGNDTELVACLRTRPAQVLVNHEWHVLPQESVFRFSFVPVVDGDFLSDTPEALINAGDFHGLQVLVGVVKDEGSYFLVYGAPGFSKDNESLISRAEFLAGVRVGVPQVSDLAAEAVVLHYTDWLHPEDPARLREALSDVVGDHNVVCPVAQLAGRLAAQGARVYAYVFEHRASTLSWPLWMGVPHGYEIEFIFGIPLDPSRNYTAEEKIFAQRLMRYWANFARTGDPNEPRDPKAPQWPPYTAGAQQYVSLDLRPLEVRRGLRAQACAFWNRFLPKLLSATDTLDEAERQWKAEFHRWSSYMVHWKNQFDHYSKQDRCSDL
Sequence of Estrogen receptor (Homo sapiens) (P03372 whole entry, looked up): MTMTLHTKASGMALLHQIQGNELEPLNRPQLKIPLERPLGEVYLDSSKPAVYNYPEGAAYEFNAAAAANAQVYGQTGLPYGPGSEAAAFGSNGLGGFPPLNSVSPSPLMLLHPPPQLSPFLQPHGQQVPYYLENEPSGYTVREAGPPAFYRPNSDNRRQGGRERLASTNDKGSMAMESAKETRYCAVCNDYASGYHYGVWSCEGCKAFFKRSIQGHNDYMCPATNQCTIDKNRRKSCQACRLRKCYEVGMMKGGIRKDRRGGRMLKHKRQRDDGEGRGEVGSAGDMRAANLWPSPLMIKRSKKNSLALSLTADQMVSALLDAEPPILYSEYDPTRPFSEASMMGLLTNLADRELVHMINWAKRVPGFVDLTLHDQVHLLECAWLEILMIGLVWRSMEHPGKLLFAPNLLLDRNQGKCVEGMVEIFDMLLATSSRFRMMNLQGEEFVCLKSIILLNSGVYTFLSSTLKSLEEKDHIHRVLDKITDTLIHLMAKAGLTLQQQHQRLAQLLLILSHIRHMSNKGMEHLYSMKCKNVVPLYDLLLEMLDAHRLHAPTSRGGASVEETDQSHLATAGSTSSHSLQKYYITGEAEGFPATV
Sequence of Aromatase (Homo sapiens) (P11511 whole entry, looked up): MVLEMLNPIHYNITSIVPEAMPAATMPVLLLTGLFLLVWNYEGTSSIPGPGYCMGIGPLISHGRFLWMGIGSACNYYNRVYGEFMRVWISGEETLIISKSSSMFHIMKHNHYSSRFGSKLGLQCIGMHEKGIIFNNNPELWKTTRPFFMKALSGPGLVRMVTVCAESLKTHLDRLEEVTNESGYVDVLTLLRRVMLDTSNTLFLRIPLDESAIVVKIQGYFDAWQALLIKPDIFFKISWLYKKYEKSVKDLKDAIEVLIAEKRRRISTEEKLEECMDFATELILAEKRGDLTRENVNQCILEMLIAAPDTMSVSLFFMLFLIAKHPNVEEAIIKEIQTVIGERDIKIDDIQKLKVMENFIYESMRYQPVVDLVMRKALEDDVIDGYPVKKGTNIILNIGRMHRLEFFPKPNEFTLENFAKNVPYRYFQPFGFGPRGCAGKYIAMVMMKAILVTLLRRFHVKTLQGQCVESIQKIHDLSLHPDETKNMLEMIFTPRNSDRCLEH
Sequence of Peroxisome proliferator-activated receptor gamma (Homo sapiens) (P37231 whole entry, looked up): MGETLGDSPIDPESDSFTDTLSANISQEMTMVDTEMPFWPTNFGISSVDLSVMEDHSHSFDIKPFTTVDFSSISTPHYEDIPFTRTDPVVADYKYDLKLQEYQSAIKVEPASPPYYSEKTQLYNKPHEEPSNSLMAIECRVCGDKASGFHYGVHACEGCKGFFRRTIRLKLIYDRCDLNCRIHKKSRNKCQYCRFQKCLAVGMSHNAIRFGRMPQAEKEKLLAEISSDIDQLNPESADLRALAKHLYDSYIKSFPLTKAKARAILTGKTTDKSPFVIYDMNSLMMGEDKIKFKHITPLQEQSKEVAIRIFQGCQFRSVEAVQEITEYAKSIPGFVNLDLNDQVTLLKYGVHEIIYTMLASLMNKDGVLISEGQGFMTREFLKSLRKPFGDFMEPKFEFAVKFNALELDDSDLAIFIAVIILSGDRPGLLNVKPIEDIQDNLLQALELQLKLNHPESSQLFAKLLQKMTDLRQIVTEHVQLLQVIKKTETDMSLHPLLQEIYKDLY
Sequence of Aryl hydrocarbon receptor (Homo sapiens) (P35869 whole entry, looked up): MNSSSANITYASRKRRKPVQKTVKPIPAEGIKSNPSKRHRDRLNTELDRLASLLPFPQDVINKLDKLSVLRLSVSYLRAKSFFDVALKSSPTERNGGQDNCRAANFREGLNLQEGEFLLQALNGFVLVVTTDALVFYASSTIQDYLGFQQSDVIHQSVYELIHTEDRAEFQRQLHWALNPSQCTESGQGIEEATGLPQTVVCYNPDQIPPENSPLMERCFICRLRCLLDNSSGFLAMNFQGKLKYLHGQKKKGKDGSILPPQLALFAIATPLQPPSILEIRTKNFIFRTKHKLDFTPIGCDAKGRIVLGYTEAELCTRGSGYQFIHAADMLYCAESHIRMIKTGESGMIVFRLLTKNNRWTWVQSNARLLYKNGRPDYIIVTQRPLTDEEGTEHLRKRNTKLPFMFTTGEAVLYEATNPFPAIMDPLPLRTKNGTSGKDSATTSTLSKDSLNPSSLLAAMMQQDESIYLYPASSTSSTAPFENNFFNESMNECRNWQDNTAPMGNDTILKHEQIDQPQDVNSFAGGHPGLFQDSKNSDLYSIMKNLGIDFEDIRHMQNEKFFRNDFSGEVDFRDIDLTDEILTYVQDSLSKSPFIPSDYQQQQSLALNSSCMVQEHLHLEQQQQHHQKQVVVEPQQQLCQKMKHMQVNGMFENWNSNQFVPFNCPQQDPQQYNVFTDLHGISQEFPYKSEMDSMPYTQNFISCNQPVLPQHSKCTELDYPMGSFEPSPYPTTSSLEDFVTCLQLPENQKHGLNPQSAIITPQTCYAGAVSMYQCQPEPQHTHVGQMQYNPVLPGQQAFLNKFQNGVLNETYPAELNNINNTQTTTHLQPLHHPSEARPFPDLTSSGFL

CO[C@@H]1[C@@H](OC)[C@H](C)[C@@](O)(CC(=O)O)O[C@H]1[C@H](C)[C@H]1O[C@@]2(CC[C@@](C)([C@H]3CC[C@@](C)([C@@H]4O[C@@H]([C@H]5O[C@](C)(O)[C@H](C)C[C@@H]5C)C[C@@H]4OC4C[C@H](OC)[C@@H](OC)[C@H](C)O4)O3)O2)C[C@H](O)[C@H]1C (some centres not stated)
inactive: [1] | [2] | [3]

Nc1cc(-c2ccncc2)c[nH]c1=O
inactive: [1] | [2] | [3]

CC(=O)[C@H]1CC[C@H]2[C@@H]3CC=C4C[C@@H](O)CC[C@]4(C)[C@H]3CC[C@]12C
inactive: [2] | [3]

C/C=C/C=C/CCCCCCCO
inactive: [1] | [2] | [3]

C1CN(P2(N3CC3)=NP(N3CC3)(N3CC3)=NP(N3CC3)(N3CC3)=N2)CCO1 (configuration not stated)
active: [22] 3.76 µM | [23] 0.168 µM | [24] 8.41 µM
not listed: [1] | [2] | [3]
inactive: all other assays above
